PubChem BioAssay AID1645860 (Buhrlage Lab, Dana-Farber Cancer Institute and Novartis …, 2021)
The whole screen tested about 47,000 compounds, of which about 2,500 (5.3%) were called active. No stated cut-off is given here; in the data, active means inhibition above about 30%; inactive means the rest. Many of the other results were omitted from the sample, so actives are more common in it than they were.

Biological target: Ubiquitin carboxyl-terminal hydrolase 30 (Homo sapiens) (UniProt Q70CQ3)
Assay: inhibitors of human USP30 deubiquitinase (AID 1645860)
Conditions: purified USP30, Ub-rhodamine cleavage fluorescence; at 25 µM; stronger effect = higher value

Ubiquitin carboxyl-terminal hydrolase 30 (Homo sapiens), sequence (Q70CQ3 whole entry, looked up): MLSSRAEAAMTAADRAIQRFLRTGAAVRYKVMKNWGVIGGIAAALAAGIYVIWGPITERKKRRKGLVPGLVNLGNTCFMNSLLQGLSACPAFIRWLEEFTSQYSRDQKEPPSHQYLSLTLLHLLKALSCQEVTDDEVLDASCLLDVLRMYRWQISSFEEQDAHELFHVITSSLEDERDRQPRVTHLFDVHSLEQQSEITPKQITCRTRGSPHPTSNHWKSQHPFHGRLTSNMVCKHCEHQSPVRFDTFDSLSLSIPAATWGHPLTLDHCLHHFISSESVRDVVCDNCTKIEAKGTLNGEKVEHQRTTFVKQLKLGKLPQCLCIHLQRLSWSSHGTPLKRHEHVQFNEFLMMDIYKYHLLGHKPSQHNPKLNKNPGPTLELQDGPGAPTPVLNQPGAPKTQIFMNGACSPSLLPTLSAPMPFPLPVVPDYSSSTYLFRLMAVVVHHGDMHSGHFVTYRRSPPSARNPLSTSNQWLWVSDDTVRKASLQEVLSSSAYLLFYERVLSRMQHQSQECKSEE

Row | SMILES | inhibition
1 | O=C1C(O)=C(c2ccc(O)c(O)c2)C(=O)C(O)=C1c1ccccc1 | 50.5% (active)
2 | COc1cccc(NC(=O)C(C#N)C(=O)C2CC2c2cccc(C)c2)c1 (configuration not stated) | 31.3% (active)
3 | CCCc1cc(=O)oc2cc(OC(=O)C3CCN(C(=O)c4ccc(Cl)cc4)CC3)ccc12 | 29.6% (inactive)
4 | CCOc1ccc(C(=O)C[n+]2cc(-c3ccccc3)n3c2CCC3)cc1 | 30.3% (active)
5 | CN(C)C(=O)C1CN(C(=O)c2n[nH]c3c2CCCC3)CC12CCOCC2 (configuration not stated) | -5.3% (inactive)
6 | CCc1nnc(-c2csc(S(=O)(=O)NC3CCCCCC3)c2)o1 | 16.4% (inactive)
7 | C/C(=C(\NC(=O)c1ccccc1)C(=O)NCc1ccccc1)c1ccc(C)cc1 | -4.27% (inactive)
8 | COc1ccc(-n2c(SCC(=O)OC(C)C)nnc2-c2ccccn2)cc1 | 16.8% (inactive)
9 | Cc1cccc(-c2nnc(-c3cccc(S(=O)(=O)N4CCCC4)c3)o2)c1 | 10.5% (inactive)
10 | CC(=O)N1CCCc2ccc(NC(=O)c3cccc([N+](=O)[O-])c3)cc21 | 16.5% (inactive)
11 | CC(=O)Nc1ccc(S(=O)(=O)N2CCC(CN3CCCC(C)C3)CC2)cc1 (configuration not stated) | -7.71% (inactive)
12 | O=C1CNC(=O)N1CC(O)Cn1c2ccc(Br)cc2c2cc(Br)ccc21 (configuration not stated) | 6.98% (inactive)
13 | Cn1nc(C(=O)Nc2ccc(F)cc2)c(=O)c2ccccc21 | -0.148% (inactive)
14 | O=C(NCc1ccc2c(c1)OCO2)c1nc(-c2cccnc2)no1 | 2.73% (inactive)
15 | CCOc1ccc2nc(NC(=O)CN3CCC(C(N)=O)CC3)sc2c1 | -1.04% (inactive)
16 | CCOCCCNc1ncnc2c1sc1nc(N3CCOCC3)c3c(c12)CC(C)(C)OC3 | -0.00409% (inactive)
17 | Cc1ccc(C)c(N2C(=O)CN(S(C)(=O)=O)CC2(C)C(=O)NCc2ccccc2)c1 (configuration not stated) | -0.764% (inactive)
18 | CC(C)(C)c1ccc(Oc2ccc(NC(=O)c3ccc4c(c3)CCO4)cn2)cc1 | 34.9% (active)
19 | c1ccc(-c2ccc(NCc3ccc4c(c3)OCO4)nn2)cc1 | 33.6% (active)
20 | Cc1sc(NC(=O)c2ccc(S(=O)(=O)N(C)CC3CCCO3)cc2)c(C(N)=O)c1C (configuration not stated) | -70.8% (inactive)
21 | O=C(c1cc2occc2c(Nc2ccc(F)cc2)n1)N1CCN(C(=O)c2ccco2)CC1 | 32.6% (active)
22 | O=C(c1cccnc1)N1CCN(c2cc(-c3ccccc3)[nH]n2)CC1 | 12.7% (inactive)
23 | Cc1ccc(C(=O)N2CCC3(CC2)CCN(c2cnn(C)c2)C3=O)cc1 | 17.1% (inactive)
24 | CN(CC(=O)Nc1ccc(F)cc1Cl)Cc1ccc2c(c1)OCO2 | -9.47% (inactive)
25 | O=C(CN1C(=O)C2CCCC2=Nc2ccccc21)Nc1ccc(F)cc1F (configuration not stated) | 32.2% (active)

Row | SMILES | inhibition
26 | COc1cccc(NC(=O)Nc2nccn(-c3ccccc3)c2=O)c1 | 39.1% (active)
27 | Cc1cccc(-c2cccc(C3CCCN(C(=O)c4cnccn4)C3)n2)c1 (configuration not stated) | -38% (inactive)
28 | COc1cc(OC)cc(C(=O)Nc2cccc(CCc3nc4ccc(C)cc4[nH]3)c2)c1 | 26% (inactive)
29 | Cc1nn(-c2cccc(F)c2)c2c1C(C(=O)c1cc3ccccc3o1)CC(=O)N2 (configuration not stated) | 2.53% (inactive)
30 | Cc1cc(NC2CCCCC2)n2ncc(-c3ccccc3Cl)c2n1 | -16.5% (inactive)
31 | Cc1ccc(-c2cc(C(F)F)n3ncc(C(=O)NCC(C)C)c3n2)cc1 | 38.7% (active)
32 | Cc1ccc2c(c1)C(c1ccccc1)N(C(=O)c1ccc(S(=O)(=O)N3CCOCC3)cc1)CC(=O)N2 (configuration not stated) | 32.4% (active)
33 | Cc1cnc(C(=O)N2CCC3(CC2)CC(OCC2CC2)CO3)cn1 (configuration not stated) | -3.6% (inactive)
34 | O=C(NC1CCCC1)c1csc(C(=O)N2CCCC2)n1 | 3.97% (inactive)
35 | O=C(CNC(c1ccccc1)c1ccccc1)Nc1ccc(F)cc1 | 13.6% (inactive)
36 | O=C1CN(C(=O)c2cccc3ccccc23)C(c2ccc(F)cc2)c2cc(Br)ccc2N1 (configuration not stated) | 16% (inactive)
37 | O=C(NCc1ccccc1F)c1nnn(-c2ccccc2)n1 | 14.4% (inactive)
38 | O=C(CSc1ccc2nnc(-c3ccccc3)n2n1)N1CCCc2ccccc21 | 51.5% (active)
39 | COc1cccc(NC(=O)c2nnn(Cc3nc(-c4cccc(C)c4)oc3C)c2N)c1 | -2.05% (inactive)
40 | Cc1sc2nc(C3CC3)n(C3CCN(C(=O)C(C)C)CC3)c(=O)c2c1C | 18.3% (inactive)
41 | Cc1nc2cc3c(cc2n1CC(=O)NCCc1ccccc1)OCCO3 | -5.99% (inactive)
42 | CCOc1ccc(CC(=O)N2CCN(c3ccc(OC)nn3)CC2)cc1 | -11.9% (inactive)
43 | Nn1c(SCC(=O)Nc2ccccc2F)nnc1-c1n[nH]c2c1CCC2 | -0.125% (inactive)
44 | CC1=C(c2ccc(C)cc2)S(=O)(=O)NC1=NCc1cccc(Br)c1 | 3.77% (inactive)
45 | CCOc1nc(-c2ccc(Cl)cc2Cl)nc2ccccc12 | 13.4% (inactive)
46 | O=C(CN(c1ccc(Cl)cc1Cl)S(=O)(=O)c1ccccc1)NCc1ccncc1 | 2.13% (inactive)
47 | Cc1ccc(Cc2nnc(C(=O)NC(C)c3ccccc3)o2)cc1 (configuration not stated) | -0.465% (inactive)
48 | Cn1ccc(-c2cc(C(=O)NC3CC3)c3ccccn23)n1 | -423% (inactive)
49 | Cc1cc(Nc2ncc(C)s2)cc(C2CCCN2c2ncccn2)n1 (configuration not stated) | -49.2% (inactive)
50 | CCC(=O)Nc1ccc2c(c1)nc(CCN1CCN(c3ccccn3)CC1)n2C | -16.8% (inactive)

Row | SMILES | inhibition
51 | O=C(CN1CCCC1c1ccc2c(c1)OCCCO2)NCCc1ccccc1F (configuration not stated) | -52% (inactive)
52 | CC(C)Cc1cc(C(=O)N2CCN(C)CC(C(N)=O)C2)on1 (configuration not stated) | 16.9% (inactive)
53 | N#Cc1ccc(OC(=O)c2cc(S(=O)(=O)N3CCOCC3)c(Cl)cc2Cl)cc1 | 1.53% (inactive)
54 | CCc1ccccc1N1C(=O)CN(S(C)(=O)=O)CC1(C)C(=O)NC1CCCCC1 (configuration not stated) | 19.9% (inactive)
55 | CC(CCc1ccccc1)NC(=O)/C=C/c1cccc([N+](=O)[O-])c1 (configuration not stated) | 34.1% (active)
56 | O=C(CN1CCN(CC(=O)Nc2ccc3c(c2)OCO3)CC1)Nc1ccc(F)cc1 | -29.4% (inactive)
57 | COC(=O)COc1cccc2c(=O)n(CC(=O)N3CCc4ccccc43)ccc12 | 37% (active)
58 | CCn1cc(-c2ccnc3cc(C(=O)NC4CCOCC4)nn23)c(C)n1 | -12.3% (inactive)
59 | O=C(c1ccccc1)N1CCC(c2nc3c(nnn3Cc3c(Cl)cccc3Cl)c(=O)[nH]2)CC1 | -14.3% (inactive)
60 | COc1ccc(C)cc1NC(=O)Cn1c(=O)nc(N(C)c2ccccc2)c2ccccc21 | 0.767% (inactive)
61 | CCN(C(=O)COc1cccnc1[N+](=O)[O-])c1ccccc1 | -14.2% (inactive)
62 | COc1ccc(CNC(=O)c2[nH]nc3c2CCc2ccccc2-3)cc1 | 49.8% (active)
63 | COc1ccc(NC(=O)C2=C(C)Nc3ncnn3C2c2cccc(OCc3ccc(F)cc3)c2)c(OC)c1 (configuration not stated) | 60.3% (active)
64 | COc1ccc(C2=NC3(CCN(Cc4cccc(F)c4)CC3)NC2=O)cc1 | -23.4% (inactive)
65 | O=c1c2cnc(N3CCCC3)nc2ccn1-c1ccccc1 | 31% (active)
66 | Cc1noc(C)c1CC(=O)N1CCN(S(=O)(=O)c2ccc(C3CCCCC3)cc2)CC1 | 29.4% (inactive)
67 | Cc1nc2nc(NCc3ccccc3)[nH]n2c(=O)c1CCC(=O)N1CCC(C)CC1 | 0.108% (inactive)
68 | Cc1cccc2c1N(C(=O)Nc1ccc(OCc3ccccc3)cc1)CCC2 | 16.1% (inactive)
69 | COc1ccccc1NC(=O)NCc1cnn2ccccc12 | 14.1% (inactive)
70 | Cc1ccc(C(=O)Nc2nccnc2C(=O)NCc2ccc3c(c2)OCO3)cc1 | -13.1% (inactive)
71 | Cc1noc(-c2cccn2Cc2ccc(F)cc2)n1 | -50.7% (inactive)
72 | CN1CCN(C(=O)C2=NOC3(CCCNC3)C2)C(c2ccccc2)C1 (configuration not stated) | -3.49% (inactive)
73 | Cc1cccc(NC(=O)c2ccc(N3CCC(C)CC3)c([N+](=O)[O-])c2)c1C | -29.1% (inactive)
74 | CC12C(=O)N(CCCN3CCOCC3)CC(=O)N1CCc1c2[nH]c2ccccc12 (configuration not stated) | 7.84% (inactive)
75 | CN1CC(=O)N(C2CCCNC2)Cc2c(NC3CCc4ccccc43)ncnc21 (configuration not stated) | 69.8% (active)

Row | SMILES | inhibition
76 | CNC(=O)NC1CCN(c2nc3cccnc3n(Cc3ccc(C)cc3)c2=O)CC1 | -0.331% (inactive)
77 | COc1ccc(CCC(=O)Nc2ccc3nc(N4CCOCC4)cc(C)c3c2)cc1 | -2.1% (inactive)
78 | COc1cccc(-c2ocnc2C(=O)NCc2ccc(OC)c(OC)c2)c1 | -25.4% (inactive)
79 | Cc1nc(-c2ccc(C(=O)NCc3ccc4c(c3)OCO4)cc2)cs1 | 46.2% (active)
80 | COc1cccc(-c2cc3c(=O)n(Cc4nc(-c5ccccc5C)no4)ccn3n2)c1 | -2.78% (inactive)
81 | Cc1ccc(CNC(=O)c2nc(-c3cn(-c4ccc(Br)cc4)nc3C)no2)o1 | 30.2% (active)
82 | CN(CCc1ccccc1)c1nccc(N2CCN(C(=O)c3csc(-c4cccnc4)n3)CC2)n1 | 51.1% (active)
83 | O=C(O)/C(=C\c1ccc(Br)cc1)NC(=O)c1ccco1 | -0.242% (inactive)
84 | O=C(Nc1ccc(N2CCN(c3ccccc3)C2=O)nc1)c1ccc2c(c1)OCO2 | -9.55% (inactive)
85 | N#Cc1ccc(-c2cccc(C(F)(F)F)c2)n(Cc2c(F)cccc2Cl)c1=O | 17.6% (inactive)
86 | CC(C)CN1[C@H]2CCN(C(=O)c3ccccc3)CC[C@@H]2Oc2ccccc2S1(=O)=O | 16.5% (inactive)
87 | Cc1ccc(F)c2c(=O)c3c([nH]c12)CCN(CC(=O)Nc1cccc(C#N)c1)C3 | -178% (inactive)
88 | O=C(CN1C(=O)c2cccnc2Sc2ccccc21)Nc1ccc(F)cc1F | -96.8% (inactive)
89 | COc1cccc(NS(=O)(=O)c2ccc(-c3coc(C)n3)cc2)c1 | -18.4% (inactive)
90 | COc1ccc(C(=O)NCC(=O)Nc2nc3ccccc3[nH]2)c(C)c1 | 9.21% (inactive)
91 | O=S(=O)(Nc1ccccc1Cc1ccccc1)c1ccccc1F | 16.2% (inactive)
92 | Cc1nn(-c2ccc(F)cc2)c2c1C(C(=O)c1cc3ccccc3o1)CC(=O)N2 (configuration not stated) | -18.2% (inactive)
93 | Cc1nnc(NCc2ccc(Cl)cc2)[nH]c1=O | 26% (inactive)
94 | Cc1ccc(N(C)C(=O)CCn2cnc3ccccc3c2=O)cc1 | -5.01% (inactive)
95 | COc1ccc(C)cc1NC(=O)COC(=O)C1(c2ccccc2F)CCCC1 | 22.5% (inactive)
96 | O=C(NCCC(=O)N1CCC2(CC1)NCCc1[nH]cnc12)c1ccc(-c2ccccc2)cc1 | 0.531% (inactive)
97 | COc1cccc(CNC(=O)C2(C)Oc3cccnc3N(C)C2=O)c1 (configuration not stated) | -5.25% (inactive)
